The list is not random: actives were taken first. Their share in the collection is about 21%.
IL-1B inflam inh: blocks inflammasome-driven IL-1 beta release. THP-1 LPS/ATP IL-1B secretion, AlphaLISA, 16 h; hits give low values. AID 743279. hit rate 4.7% among 360,000. activity change, % at 57.5 µM; in the data active = activity change below about -50%; inconclusive = mostly about -30% to -49%; note: % is set by controls: 0 for no effect and ±100 for the full control effect
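Secreted IL-1B measured by AlphaLISA bead assay after 16 h compound exposure of THP-1 cells; compounds (final up to 57.5 uM) added 1 h before LPS (250 ng/mL) and ATP (1.25 mM) stimulation; lower signal means less secretion.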
TDP1 cell noCPT: qHTS for Inhibitors of human tyrosyl-DNA phosphodiesterase 1 (TDP1): qHTS in cells in absence of CPT. hit rate 15% among 420,000. AID 686978, 2013. DT40 Tdp1-/- hTDP1 cells, no CPT, ATP luminescence, 48 h. Potency, µM (titrated, usually from 46.2 µM), for inactives: at the top dose activity change, negative = growth inhibition, hits mostly inhibitors; note: potency is the fitted concentration of half-maximal effect; % is set by controls: 0 for no effect and ±100 for the full control effect; nearly all actives have a fitted effect of over 55% in size
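Compound effects on proliferation are scored in DT40 Tdp1-/-;hTDP1 cells in the absence of CPT. ATP levels (CellTiter-Glo luminescence) are recorded after a ≥48 hr, 37 °C incubation.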
TDP1 cell CPT: growth inhibition of DT40 Tdp1-/-;hTDP1 cells with camptothecin (screen for TDP1 inhibitors); chicken DT40 Tdp1-/-;hTDP1 cells + 20 nM CPT, ATP luminescence, 48 h; Potency, µM (titrated, usually from 46.2 µM), inactives show top-dose activity change, negative = growth inhibition, most hits filed as inhibitors; hit rate 12% among 420,000; note: potency is the fitted concentration of half-maximal effect; % is set by controls: 0 for no effect and ±100 for the full control effect; nearly all actives have a fitted effect of over 55% in size
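Chicken DT40 Tdp1-/- cells complemented with human TDP1, 400 cells/well, exposed to compounds plus 20 nM camptothecin for at least 48 h at 37 C; viability read as ATP content by CellTiter-Glo luminescence.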
DRD3 agonist: activates the human D3 dopamine receptor | hit rate 0.58% among 410,000 | AID 652048 | P35462 | max activation, % | D3R DiscoveRx beta-arrestin cells, luminescence, 90 min; in the data active = max activation above about 30%; note: 0% is about no effect
Target sequence (P35462 whole entry, looked up): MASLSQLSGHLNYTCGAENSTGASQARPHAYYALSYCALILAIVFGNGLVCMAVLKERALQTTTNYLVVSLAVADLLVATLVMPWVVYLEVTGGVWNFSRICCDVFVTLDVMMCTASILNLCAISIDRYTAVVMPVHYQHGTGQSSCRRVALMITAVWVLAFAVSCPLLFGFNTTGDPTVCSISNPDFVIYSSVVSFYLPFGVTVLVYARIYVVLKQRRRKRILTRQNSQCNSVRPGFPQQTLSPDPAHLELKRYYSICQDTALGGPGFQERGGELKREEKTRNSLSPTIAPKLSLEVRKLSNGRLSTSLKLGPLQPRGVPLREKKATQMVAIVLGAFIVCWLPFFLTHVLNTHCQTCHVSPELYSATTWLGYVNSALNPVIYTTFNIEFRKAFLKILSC
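Agonist mode: compounds and dopamine controls were applied to plated cells for 90 min at 37 degrees C after an overnight attachment at 1500 cells/well. Luminescent read-out followed 30 - 60 minutes at room temperature with DiscoveRx detection reagent.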
DRD3 antagonist: blocks the human D3 dopamine receptor; P35462; max response, negative = inhibition, %; hit rate 2.5% among 360,000; AID 652054; D3R cells, DiscoveRx beta-arrestin luminescence, antagonist mode; hits give low values; in the data active = max response below about -50%; inconclusive = no clear call, values can overlap the other calls; note: % is set by controls: 0 for no effect and ±100 for the full control effect
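Cells plated overnight at 1500 cells/well, then exposed to library compounds with dopamine controls for 90 minutes at 37 degrees C. DiscoveRx reagent added for 30–60 minutes at room temperature; luminescence read, quantitative HTS format.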
ClpP mod: qHTS Assay for Activators of ClpP | hit rate 1.9% among 340,000 | ATP-dependent Clp protease proteolytic subunit (Bacillus subtilis (strain 168)), P80244 | purified B. subtilis ClpP, FRET peptide cleavage, 20 min | AID 651965, 2013 | Potency, µM (doses to about 57.5 µM), without a hit: top-dose activity change, negative = active; active = well fitted falling curve with a large enough effect; inconclusive = small, poorly fitted or top-dose-only effect; inactive = no such curve, though single readings can be large or run the other way; note: potency is the fitted concentration of half-maximal effect; the source files actives as falling curves though it sought activators and does not explain the sign; nearly all actives have a fitted effect of over 65% in size
Target sequence (P80244 whole entry, looked up): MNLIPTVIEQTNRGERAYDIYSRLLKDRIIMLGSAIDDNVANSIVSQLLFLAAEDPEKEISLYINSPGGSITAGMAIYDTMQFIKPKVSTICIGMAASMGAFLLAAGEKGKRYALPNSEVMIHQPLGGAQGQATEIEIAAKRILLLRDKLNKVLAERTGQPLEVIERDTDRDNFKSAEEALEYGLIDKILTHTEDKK
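ClpP 10 microg/mL final, pH 8 Tris/KCl buffer with BSA, glycerol, Tween-20; compound pinned in; FRET-FV substrate; RT 20 min; Ex320/Em430; ΔFRET vs ADEP 5.8 microM, DMSO, no enzyme.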
Numbers without * were called inactive; ? = inconclusive; nt = not tested or not shown. Unless noted, calls come from the whole dose curve; as a rule, active = well fitted inhibition curve with a large enough effect; inconclusive = small, poorly fitted or top-dose-only effect; inactive = flat fitted curve, though single readings scatter.

SMILES	IL-1B inflam inh	TDP1 cell noCPT	TDP1 cell CPT	DRD3 agonist	DRD3 antagonist	ClpP mod
COc1cccc(NC(=O)CCC2CCN(Cc3nccs3)CC2)c1	0	-3%	-17%	0	2	1%
O=C(C1CCN(S(=O)(=O)c2cccc3nsnc23)CC1)N1CCc2ccccc21	-1	?	?	-4	-3	0%
COc1ccccc1NC(=O)Cn1c(SCC(=O)Nc2ccc(F)cc2)nc2ccccc21	nt	?	?	1	nt	1%
COc1ccc2c(c1)CCC1(C)CC(=O)C(Br)=C21 (stereo not drawn)	2	?	-11%	-11	-7	4%
Clc1ccc(CNC2CCCC2)cc1	-5	-13%	-20%	-11	-11	1%
FC(F)(F)c1cccc(CC2CN(Cc3ccccc3)Cc3ccccc3N2c2cc(Cl)cc(Cl)c2)c1 (stereo not drawn)	23	-22%	-19%	5	5	0%
CCn1cc(C(=O)NCCCN(CC(C)C)CC(C)C)c(=O)c2cc(S(=O)(=O)N3CCc4ccccc4C3)ccc21	nt	-10%	8%	-4	nt	-2%
CCOC(=O)C1CCN(c2cc3c(cc2NC(=O)c2ccc(Cl)cc2)n(C)c(=O)n3C)CC1	nt	2.6µM*	8.2µM*	4	nt	-6%
COc1ccc(NC(=O)CCS(=O)(=O)c2ccccc2Cl)cc1S(=O)(=O)Nc1ccc(Cl)cc1	-14	16µM*	?	-17	0	0%
CCN1CCN(Cc2ccc(OC)c(OCc3ccccc3)c2)CC1	17	?	-19%	-8	?	-1%
COc1ccc(Cl)cc1N=Cc1c(O)c2ccccc2oc1=O	6	?	16µM*	-6	-13	-2%
O=S(=O)(c1ccccc1)N1CCNCC1	6	2%	25%	11	15	0%
Cc1ccc(NC(=O)c2ccc3oc(=O)c(S(=O)(=O)c4ccccc4)cc3c2)cc1C	nt	-12%	-14%	-4	nt	-11%
Clc1ccc(N2CCN(Cc3ccc(Br)o3)CC2)cc1	1	?	-11%	-22	-52*	nt
Cc1ccc(C(=O)CSc2nnc(-c3ccc4[nH]c(C)c(C)c4c3)o2)cc1C	6	26µM*	?	1	6	-2%
O=C(NCc1ccncc1)c1nc(-c2cccs2)no1	0	-27%	-2%	-1	-2	nt
COc1cccc(OC)c1NC(=O)C1CCCN1C(=O)Nc1cccc(Cl)c1 (stereo not drawn)	33	-4%	-3%	0	3	nt
Oc1ccc(/C=N/N(c2ccccc2)c2ccccc2)cc1O	-23	?	10µM*	11	-2	-2%
O=C(/C=C/c1cn(-c2ccccc2)nc1-c1cccc(Cl)c1)N1CCN(c2ccccn2)CC1	?	?	?	-5	16	nt
CCOc1ccc(C2Nc3ccc4ccccc4c3-c3c2c(=O)oc2ccccc32)cc1 (stereo not drawn)	-55*	?	?	-10	-11	74%
CC(C)(C)OC(=O)N1CCC[C@H]1c1nnc(SCc2cccc(Cl)c2)o1	-14	-29%	-1%	3	-12	nt
CN(C)c1ccc(-c2csc(C(C)(O)c3cccc(F)c3)n2)cc1 (stereo not drawn)	-17	21µM*	13µM*	-19	-26	-15%
COCCn1c(=O)c(-c2ccccc2)nc2cnc(N3CCNCC3)nc21	nt	-28%	11%	nt	nt	nt
Cc1cc(OCC(=O)Nc2ccccc2C(N)=O)c2c(C)cc(=O)oc2c1	-12	23µM*	?	-2	0	4%
COc1ccc(NC(=O)CCc2c(C)nc3cc(-c4cccc(F)c4)nn3c2C)cc1Cl	nt	13µM*	16µM*	-3	nt	-8%
SMILES	IL-1B inflam inh	TDP1 cell noCPT	TDP1 cell CPT	DRD3 agonist	DRD3 antagonist	ClpP mod
COc1ccc(CN(C)CC(=O)Nc2sc3c(c2C#N)CCC3)cc1OC	?	?	?	37*	24	0%
COc1cccc(CNC(=S)Nc2ccc3c(c2)c(=O)n(C)n3Cc2ccc(F)cc2)c1	-9	-26%	?	2	-17	4%
OB(O)c1csc2ccccc12	nt	11µM*	-4%	nt	nt	-2%
COc1ccccc1N1CCN(C2CC(=O)N(C)C2=O)CC1 (stereo not drawn)	18	-15%	4%	-9	-16	nt
Cc1cc(C)c(NC(=O)CNC(=O)c2ccc3c(=O)n4c(nc3c2)CCC4)c(C)c1	-18	-20%	1%	-4	-23	-6%
C=C1C(=O)O[C@H]2C1CC[C@@](C)(O)C13C=CC(C)(C21)C1(C3)C(=O)O[C@@H]2C3C(C)=CCC3[C@](C)(O)C[C@H](OC(C)=O)C21 (stereo partly drawn)	-94*	16µM*	?	1	3	1%
COc1cc(/C=N/NC(=O)c2ccc(O)cc2)ccc1OCC(=O)N1CC(C)OC(C)C1 (stereo not drawn)	22	-10%	-15%	-5	8	nt
Cc1cc(C)cc(N2C(=O)CSC23C(=O)N(Cc2c(F)cccc2Cl)c2ccccc23)c1 (stereo not drawn)	nt	16µM*	16µM*	3	nt	-2%
O=S(=O)(NCCc1csc2nc(-c3ccc(F)cc3)nn12)c1ccc(Oc2ccccc2)cc1	nt	21µM*	15µM*	-13	nt	2%
COc1ccccc1C(=O)Nc1cc2c(cc1N1CCCCC1)n(C)c(=O)n2C	nt	13µM*	5.8µM*	-23	nt	80%
CCCCn1nnnc1C(c1ccccc1)N1CCN(c2ncccc2C(F)(F)F)CC1 (stereo not drawn)	-51*	18µM*	?	2	11	-2%
O=C(CSc1nc(-c2ccc(F)cc2)[nH]c1-c1ccccc1)Nc1ccccc1	nt	12µM*	18µM*	-5	nt	?
O=C(Nc1cccc(Cl)c1)OCCOc1ccccc1	-3	?	-19%	-2	-1	-1%
COc1ccc(OC)c(-c2cc(C(=O)NCCc3ccccc3)c3c(-c4ccc(C)cc4)[nH]nc3n2)c1	nt	13µM*	23µM*	0	nt	4%
O=C(Nc1ccccc1F)c1cc(S(=O)(=O)N2CCOCC2)ccc1N1CCOCC1	-14	-20%	-8%	8	11	nt
CC1(C)CC(=O)C=C(c2ccc(I)cc2)C1	-74*	?	-9%	-13	-17	-2%
O=C(NCCCc1nc2ccccc2n1CCCOc1ccccc1)C1CCCCC1	nt	10µM*	11µM*	nt	nt	0%
O=C(c1ccc(S(=O)(=O)c2ccccc2Cl)c([N+](=O)[O-])c1)N1CCCCCC1	-73*	18µM*	21µM*	-3	61	-1%
CCc1ccc(C2CC3C(CN2S(=O)(=O)c2ccc(C)cc2)[C@@H](O)C[C@@H](c2ccc(CC)cc2)N3S(=O)(=O)c2ccc(C)cc2)cc1 (stereo partly drawn)	10	?	?	7	15	-1%
Cc1[nH]n(-c2ccccc2)c(=O)c1C=Nc1ccc2[nH]c(=O)[nH]c2c1	17	0%	10%	-8	-7	-3%
CCC1CCC(C(=O)NC(CCSC)C(=O)NCCc2ccc(S(N)(=O)=O)cc2)CC1 (stereo not drawn)	-13	-17%	-18%	2	1	1%

Screens deposited in PubChem by National Center for Advancing Translational Sciences (NCATS).
